Data reported in PubChem BioAssay AID1159580 (chemical genetic matrix, 2015).
Hit rate of the full screen: of about 5,500 compounds, about 2,000 (36%) were called active. About 18% were inconclusive and are not listed. Rule as the data show it: active = normalized growth mostly below about 0.91 (no sharp cut-off); inconclusive = no clear call, values can overlap the other calls; inactive = mostly above about 0.92. Some of the results follow.

Experiment: chemical genetic growth profiling, strain panel (AID 1159580);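 also: tested at 20 µM; growth read once vehicle control cultures reached saturation at 30 °C; 1 = growth at the plate median or of vehicle wells; lower values mean less growth of the strain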
Conditions: S. cerevisiae deletion strains, growth OD
[1] = locus YDL101C, strain DUN1, hits give low values
[2] = locus YHR030C, strain SLT2, hits give low values

Measured: normalized growth

Clc1ccc(CSc2nccn2-c2cc(Cl)ccc2Cl)cc1
inactive: locus YAR019C, strain CDC15, hits give low values 0.969 | locus YBL105C, strain PKC1, hits give low values 0.964 | locus YBR135W, strain CKS1, hits give low values 0.96 | locus YBR136W, strain MEC1, hits give low values 0.951 | locus YBR160W, strain CDC28, hits give low values 0.963 | locus YDL017W, strain CDC7, hits give low values 0.969 | locus YDL028C, strain MPS1, hits give low values 0.949 | [1] 0.97 | locus YDL108W, strain KIN28, hits give low values 0.937 | locus YDL132W, strain cdc53, hits give low values 0.978 | locus YDL214C, strain PRR2, hits give low values 0.888 | locus YDR052C, strain DBF4, hits give low values 0.962 | locus YDR054C, strain cdc34, hits give low values 0.946 | locus YDR226W, strain ADK1, hits give low values 0.954 | locus YDR477W, strain SNF1, hits give low values 0.888 | locus YER123W, strain YCK3, hits give low values 0.784 | locus YER133W, strain GLC7, hits give low values 0.884 | locus YFL009W, strain cdc4, hits give low values 0.951 | locus YFL029C, strain CAK1, hits give low values 0.965 | locus YFR003C, strain YPI1, hits give low values 0.958 | locus YFR019W, strain FAB1, hits give low values 0.909 | locus YFR028C, strain CDC14, hits give low values 0.961 | locus YGR040W, strain KSS1, hits give low values 0.872 | locus YGR052W, strain FMP48, hits give low values 0.946 | locus YGR092W, strain DBF2, hits give low values 0.801 | locus YHR079C, strain IRE1, hits give low values 0.88 | locus YHR082C, strain KSP1, hits give low values 0.951 | locus YHR205W, strain SCH9, hits give low values 0.893 | locus YIL147C, strain SLN1, hits give low values 0.953 | locus YJL095W, strain BCK1, hits give low values 0.886 | locus YJL128C, strain PBS2, hits give low values 0.987 | locus YJL157C, strain FAR1, hits give low values 0.867 | locus YJR016C, strain ILV3, hits give low values 0.963 | locus YJR066W, strain TOR1 (second series), hits give low values 0.829 | locus YJR066W, strain TOR1, hits give low values 0.948 | locus YKL048C, strain ELM1, hits give low values 0.927 | locus YKL067W, strain YNK1, hits give low values 0.894 | locus YKL101W, strain HSL1, hits give low values 0.887 | locus YKL193C, strain SDS22, hits give low values 0.961 | locus YKL203C, strain TOR2, hits give low values 0.915 | locus YLR113W, strain HOG1, hits give low values 0.884 | locus YLR133W, strain CKI1, hits give low values 0.886 | locus YLR403W, strain SFP1, hits give low values 0.832 | locus YML070W, strain DAK1, hits give low values 0.872 | locus YMR001C, strain CDC5, hits give low values 0.964 | locus YMR205C, strain PFK2 (second series), hits give low values 0.879 | locus YMR277W, strain FCP1, hits give low values 0.958 | locus YNL006W, strain LST8, hits give low values 0.961 | locus YNL020C, strain ARK1, hits give low values 0.859 | locus YNL161W, strain CBK1, hits give low values 0.964 | locus YNL183C, strain NPR1, hits give low values 0.909 | locus YNL207W, strain RIO2, hits give low values 0.965 | locus YNL222W, strain SSU72, hits give low values 0.961 | locus YNL307C, strain MCK1 (second series), hits give low values 0.879 | locus YOL078W, strain AVO1, hits give low values 0.962 | locus YOL136C, strain PFK27, hits give low values 0.872 | locus YOR061W, strain CKA2, hits give low values 0.817 | locus YOR119C, strain RIO1, hits give low values 0.856 | locus YOR231W, strain MKK1, hits give low values 0.868 | locus YOR329C, strain SCD5, hits give low values 0.967 | locus YPL031C, strain PHO85, hits give low values 0.866 | locus YPL153C, strain RAD53, hits give low values 0.847 | locus YPL204W, strain HRR25, hits give low values 0.86 | locus YPL209C, strain IPL1, hits give low values 0.96 | locus YPL256C, strain CLN2, hits give low values 0.977 | locus YPR025C, strain CCL1, hits give low values 0.964 | locus YPR106W, strain ISR1, hits give low values 0.978 | locus YPR111W, strain DBF20, hits give low values 0.976 | strain NNK1, hits give low values 0.974 | strain TSCII, hits give low values 0.962
active: [2] 0.69

Nc1ncnc(SCc2ccc(Cl)cc2)n1
inactive: locus YAL013W, strain DEP1, hits give low values 0.984 | locus YBR229C, strain ROT2, hits give low values 1.01 | locus YCL061C, strain MRC1, hits give low values 1.02 | [1] 0.988 | locus YDR150W, strain NUM1, hits give low values 1.04 | locus YEL061C, strain CIN8, hits give low values 0.968 | locus YGR078C, strain PAC10, hits give low values 1 | [2] 1.08 | locus YHR087W, strain rtc3, hits give low values 1 | locus YJR043C, strain POL32, hits give low values 0.999 | locus YJR075W, strain HOC1, hits give low values 1.01 | locus YLR039C, strain RIC1, hits give low values 0.835 | locus YLR058C, strain SHM2 (second series), hits give low values 0.999 | locus YLR085C, strain ARP6, hits give low values 0.994 | locus YLR262C, strain YPT6, hits give low values 0.988 | locus YML094W, strain GIM5, hits give low values 0.992 | locus YMR219W, strain ESC1, hits give low values 0.996 | locus YMR263W, strain SAP30, hits give low values 0.989 | locus YMR307W, strain GAS1, hits give low values 0.995 | locus YNL153C, strain GIM3, hits give low values 1.01 | locus YNL298W, strain CLA4 (second series), hits give low values 0.98 | locus YNL322C, strain KRE1, hits give low values 0.987 | locus YNR030W, strain Alg12, hits give low values 1.02 | locus YPL055C, strain LGE1, hits give low values 1.01 | locus YPL241C, strain CIN2, hits give low values 0.993 | locus YPR135W, strain CTF4, hits give low values 1.14
